Most compounds without a hit are left out; they make up all but 4.1% or so of the library.
hcDAF-12 act: H. contortus DAF-12 nuclear receptor activators, primary screen, cell-based, luminescence, HEK293, lit1-tk-luc reporter; HEK293 hcDAF-12 lit1-tk-luc reporter; 0% DMSO, 100% Δ7-dafachronic acid; activation, % at 6.8 µM; 370,000 compounds, 1.4% hits; AID 652067, 2013;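 active = activation above the mean of all tested compounds plus 3 SD, cut at about 5.5% in these data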
DAX1 inh-1: DAX1 (NR0B1) inhibitors on StAR promoter, primary screen, cell-based, luminescence, SF-1 (NR5A1), full-length DAX-1 | HEK293T StAR-luciferase reporter, SF-1/DAX-1 repression relief | inhibition, % at 6.8 µM | 370,000 compounds, 1.1% hits;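 active = inhibition above the mean over all tested compounds plus 3 SD, cut at about 3.6% in these data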;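 note: higher inhibition means more luminescence from relief of DAX-1 repression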
hgDAF-12 ag: H. glycines DAF-12 receptor agonists, primary screen, cell-based, luminescence, HEK293, GAL4 fusion, UAS-luciferase | HEK293 GAL4-hgDAF12 UAS-luciferase reporter, agonist luminescence; normalized to butyrate control | activation, % at 6.8 µM | Nuclear hormone receptor DAF-12 (Heterodera glycines), GAL4 fusion | AID 687014, 2013 | 370,000 compounds, 1.8% hits;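 active = activation above a cutoff set at the mean of all screened compounds plus 3 SD, cut at about 10% in these data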
DAX1 inh-2: DAX1 (NR0B1) inhibitors, primary screen, cell-based, HEK293, Gal4-DAX1, luciferase luminescence. inhibition, % at 6.75 µM. 340,000 compounds, 0.99% hits. AID 504766, 2011. HEK293 Gal4-DAX1 luciferase reporter. Nuclear receptor subfamily 0 group B member 1 (Homo sapiens), P51843;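 active = inhibition above the mean over all tested compounds plus 3 SD, cut at about 4.2% in these data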;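 note: inhibition shows as a rise in luminescence from relieved DAX1 repression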
ssDAF12 agonist: S. stercoralis DAF-12 nuclear receptor activators, primary screen, cell-based, luminescence, HEK293, GRIP1 co-expression, lit1-tk-luc; AID 652126, 2013; HEK293 ssDAF-12/GRIP1 lit1-tk-luc reporter; % of 3 µM dafachronic acid response; 370,000 compounds, 1% hits; activation, % at 6.8 µM; Nuclear hormone receptor DAF-12 (Strongyloides stercoralis);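 active = activation above the mean over all tested compounds plus 3 SD, cut at about 0.9% in these data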
DAX1 conf: DAX1 (NR0B1) inhibitors relieving SF-1 repression, confirmation, cell-based, luminescence, HEK293T, full-length DAX-1, SF-1 activated StAR promoter. 2,400 compounds, 87% hits. inhibition, % at 6.8 µM. HEK293T StAR-promoter luciferase reporter, SF-1/DAX-1 repression. AID 652134, 2013. shares compounds with DAX1 inh-1;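 active = inhibition above the average of every tested compound plus 3 SD, cut at about 3.8% in these data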
Target sequence (P51843 whole entry, looked up): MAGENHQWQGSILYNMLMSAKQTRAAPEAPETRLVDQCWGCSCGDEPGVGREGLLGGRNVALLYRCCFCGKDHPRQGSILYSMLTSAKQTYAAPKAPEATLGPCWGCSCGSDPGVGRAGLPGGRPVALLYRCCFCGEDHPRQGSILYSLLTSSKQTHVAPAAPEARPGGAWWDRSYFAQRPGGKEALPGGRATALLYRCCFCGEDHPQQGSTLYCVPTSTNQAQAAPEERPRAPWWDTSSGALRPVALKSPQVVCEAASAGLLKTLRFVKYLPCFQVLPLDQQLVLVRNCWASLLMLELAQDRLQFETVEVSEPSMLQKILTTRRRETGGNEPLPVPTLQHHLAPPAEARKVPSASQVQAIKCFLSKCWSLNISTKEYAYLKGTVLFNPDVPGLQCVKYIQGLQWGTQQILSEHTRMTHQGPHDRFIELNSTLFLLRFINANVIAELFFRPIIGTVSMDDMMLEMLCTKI
SF1 AF2mut Luc: StAR reporter signal changes without DAX1, counter-screen for DAX1 inhibitor project, cell-based, luminescence, AF-2 mutant SF-1, transactivation. AID 652136, 2013. 2,400 compounds, 78% hits. shares compounds with DAX1 inh-1. HEK293 StAR-luciferase, SF-1 AF2 mutant. inhibition, % at 6.8 µM;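 active = inhibition above the mean of all tested compounds plus 3 SD, cut at about 3% in these data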
Each line names hits and unclear results; the compound was inactive in the other large screens (follow-up assays come after a bar, where shown).

O=c1cc(-c2ccccc2)nc2n1Cc1ccccc1-2	none
CC1CCc2sc(C(=O)NC(C)C3CCCO3)cc2C1 (stereo unspecified)	DAX1 inh-1 5.3 | DAX1 conf 4.3 | SF1 AF2mut Luc inactive
Cc1ccccc1CN1CCCCC(NC(=O)Nc2ccccc2)C1=O (stereo unspecified)	none (no result: DAX1 inh-2)
Cc1ccc(/C=N\NC(=O)c2ccc3c(c2)OCO3)o1	DAX1 inh-1 5.2 | DAX1 conf inactive | SF1 AF2mut Luc 2.9
Cc1ccccc1N1CCN(C(=O)CN2C(=O)CC(C)(C)S(=O)(=O)c3ccccc32)CC1	none (no result: DAX1 inh-2)
O=C(NCCc1ccccc1)c1ccccc1C(=O)NCCc1ccccc1	none (no result: DAX1 inh-2)
CC(=O)c1c(C)[nH]c(C(=O)Nc2ccc(C)c(S(=O)(=O)N(C)C)c2)c1C	DAX1 inh-1 13.1, hgDAF-12 ag 10.5, ssDAF12 agonist 1.0 | DAX1 conf 14.7 | SF1 AF2mut Luc 6.7
COc1ccc(CN2CN3CCc4ccccc4C3CS2(=O)=O)cc1 (stereo unspecified)	none (no result: DAX1 inh-2)
COc1ccc(-c2nc3ccccc3[nH]2)cc1	hcDAF-12 act 5.8, DAX1 inh-1 6.8, hgDAF-12 ag 12 | DAX1 conf 15 | SF1 AF2mut Luc 6.1
c1ccc(Cn2ccc3ccc(-c4ccc5ccn(Cc6ccc7ccccc7c6)c5c4)cc32)cc1	none (no result: DAX1 inh-2)
O=C(C[n+]1cc(-c2ccc(F)cc2)n2c1CCC2)Nc1nc(-c2ccccc2)cs1	none
COc1ccc2cc(CCNC(=O)c3ccco3)c(=O)[nH]c2c1	DAX1 inh-1 6.0, hgDAF-12 ag 11 | DAX1 conf 9.4 | SF1 AF2mut Luc 5.8
CC(=O)N1CCCN(S(=O)(=O)c2ccc3c(c2)c(=O)n(C)c(=O)n3C)CC1	none (no result: DAX1 inh-2)
Cc1ccc2nc(SC(C)C(=O)N3CCOCC3)[nH]c2c1 (stereo unspecified)	DAX1 inh-1 7.3, hgDAF-12 ag 11 | DAX1 conf 6.2 | SF1 AF2mut Luc 5.0
O=C(Nc1ncc([N+](=O)[O-])s1)c1ccco1	DAX1 inh-1 6.5 | DAX1 conf 5.7 | SF1 AF2mut Luc 6.2
Clc1ccc(-c2cn3cc(Br)ccc3n2)cc1Cl	hcDAF-12 act 14, DAX1 inh-1 8.0, hgDAF-12 ag 23, ssDAF12 agonist 3.0 | DAX1 conf 13 | SF1 AF2mut Luc 5.2
N#Cc1ccccc1S(=O)(=O)N1CCC(C(=O)NCc2ccccc2CN2CCCC2)CC1	DAX1 inh-1 5.4 | DAX1 conf inactive | SF1 AF2mut Luc inactive
COc1ccc(NC(=O)c2cccs2)cc1	none
Cc1cccc(NC(=O)Nc2ccc(C#N)cc2)n1	none
O=C(O)c1cccc(N/N=C/c2cn(-c3ccccc3)nc2-c2cccs2)c1	DAX1 inh-1 6.4 | DAX1 conf 17.9 | SF1 AF2mut Luc 9.2
CCCN1C(=O)c2[nH]nc(-c3ccccc3)c2C1c1ccc(Br)cc1 (stereo unspecified)	none (no result: DAX1 inh-2)
COC(=O)[C@]12C[C@H](CC(=O)N3CCC(c4ccccc4)CC3)C(=O)N(Cc3ccco3)C1=C[C@H](C1CCCC1)O[C@@H]2C	none (no result: DAX1 inh-2)
CC(C)N1CCCCC(NC(=O)c2cccs2)C1=O (stereo unspecified)	none (no result: DAX1 inh-2)
Cc1ccc(OCC(=O)N2CCN(c3nnc(-c4ccccc4)c4ccccc34)CC2)cc1	none
C[C@@H]1NS(=O)(=O)c2ccc(F)cc2O[C@@H]1c1ccccc1	none (no result: DAX1 inh-2)
COc1ccc(-c2cc3c(o2)CCCC3OCCN2CCOCC2)cc1 (stereo unspecified)	DAX1 inh-1 4.7 (no result: DAX1 inh-2) | DAX1 conf 5.7 | SF1 AF2mut Luc 3.0
COc1cc(OC)c(NC(=O)c2ccc(F)cc2)cc1Cl	none
O=C(Nc1ncc(Cc2ccccc2)s1)C1CCCO1 (stereo unspecified)	DAX1 inh-1 8.3, hgDAF-12 ag 13 | DAX1 conf 11 | SF1 AF2mut Luc 4.8
Cc1cc(Cl)ccc1OCc1cn2cccnc2n1	DAX1 inh-1 8.0, hgDAF-12 ag 11 | DAX1 conf 8.3 | SF1 AF2mut Luc 4.0
CC(C)(C)NC(=O)CSc1nnc(-c2ccccn2)n1Cc1ccccc1	none
CN1CCN(C(=O)c2ccc3c(Cl)c4c(nc3c2)CCCC4)CC1	DAX1 inh-1 5.8 | DAX1 conf 4.8 | SF1 AF2mut Luc inactive
Cc1ccc(C)c(OCc2cc(C(=O)N3CCN(C(=O)c4ccco4)CC3)no2)c1	DAX1 inh-1 6.4 | DAX1 conf 6.2 | SF1 AF2mut Luc 4.1
CC(=O)c1cnc2cc(-c3ccccc3)nn2c1C	none
COc1ccc(N2C(=O)c3ccccc3NC23CCCCC3)cc1	DAX1 inh-1 4.5, hgDAF-12 ag 12.1 | DAX1 conf 13.0 | SF1 AF2mut Luc 6.5
COc1ccccc1Oc1ncnc2c1cnn2-c1ccccc1	DAX1 inh-1 4.7, hgDAF-12 ag 12 | DAX1 conf inactive | SF1 AF2mut Luc 3.6
CC(=O)Nc1ccc(-c2ccnc3c2CC(C(=O)NCc2ccccc2)O3)cc1 (stereo unspecified)	DAX1 inh-1 4.5 (no result: DAX1 inh-2) | DAX1 conf 9.6 | SF1 AF2mut Luc inactive
C/C(=N\NC(=O)C1CC1)c1ccc(NC(=O)c2ccc(Br)o2)cc1	none (no result: DAX1 inh-2)
O=C(COc1ccc(Br)cc1Cl)NC(=S)Nc1ccccn1	DAX1 inh-1 4.8, DAX1 inh-2 5.2 | DAX1 conf 15.7 | SF1 AF2mut Luc 3.0
Cc1ccc(NC(=O)Nc2ccc(Cl)c(Cl)c2)nc1	none
Cc1cc(C)c2c(c1)/C(=N/NC(=S)Nc1ccc(F)cc1)CCC2	none
